An excerpt weighted towards active compounds, which were near 1.6% of everything screened.
KCNQ2 enhance = potentiators of rat KCNQ2 potassium channel; CHO-K1 KCNQ2, FluxOR thallium flux fluorescence; hits give high values; B-score at 10 µM; actives 0.54% (n = 310,000); AID 2239;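 active means fluorescence ratio B-score at least 3 SD of library B-scores, with initial fluorescence B-score within 3 of them, cut at about 5.3 in these data; same plate scores as AID 2156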;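 further: B-score of peak minus minimum over baseline fluorescence ratio after K+ and Tl+ stimulus; positive B-score means potentiation of KCNQ2 with more thallium influx and brighter signal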
KCNQ2 inh = blocks the rat KCNQ2 potassium channel; CHO-K1 KCNQ2, FluxOR thallium flux, 20 min; hits give low values; B-score at 10 µM; actives 1.1% (n = 310,000); AID 2156;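 active means fluorescence ratio B-score at most minus 3 library SDs, with starting brightness B-score within 2 library SDs, cut at about -5.5 in these data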
Large screens that a line does not name were inactive.

CCN(CC)C(=O)C(Sc1nnnn1-c1ccc(O)cc1)c1ccccc1 (stereo not drawn)	KCNQ2 inh -6.09
CCOC(=O)c1sc(NN=C(C(=O)OC)C(=O)OC)c(C(=O)OCC)c1C	KCNQ2 enhance 5.69
N#Cc1ccc(NC(=O)Cn2cnc(S(=O)(=O)N3CCCC3)c2)cc1	none (no result: KCNQ2 enhance)
CC(C)(C)c1nc(NCCO)c2nnn(Cc3ccccc3)c2n1	none
CC1CCN(c2ccccc2NC(=S)NC(=O)c2cccs2)CC1	none (no result: KCNQ2 enhance)
COc1ccc(S(=O)(=O)N2CCN(CCc3ccccc3)CC2)cc1	none (no result: KCNQ2 enhance)
Cc1ccc(NC(=O)C(c2ccccc2)C2CCCC2)cc1 (stereo not drawn)	none (no result: KCNQ2 enhance)
COc1cccc(/C=C2\SC(=O)N(CC(=O)NC3C=CS(=O)(=O)C3)C2=O)c1 (stereo not drawn)	none
CCOC(=O)c1ccc(N=c2sc(C(=O)OC)cc(=O)n2Cc2ccc3c(c2)OCO3)cc1	KCNQ2 inh -5.9
CC(C)(C)c1cc(C(=O)Nc2cccc3ccccc23)ccn1	KCNQ2 inh -5.8
COC(=O)C1=C(C)N(c2cccc(OC)c2)C(=O)/C1=C\c1ccco1	KCNQ2 inh -6.15
CCCc1cc(C(=O)N2CCN(c3ccccc3C)CC2)cs1	KCNQ2 inh -5.69
O=C(CNC(c1ccccc1)c1ccccc1)NCc1ccccc1Cl	KCNQ2 inh -6
Cc1cccc(OCC(O)CN2CCNCC2)c1 (stereo not drawn)	none
C=CCn1c(SCc2c(C)noc2C)nc2sc3c(c2c1=O)CCCCC3	KCNQ2 inh -6.5
CC(=O)c1cnn(-c2ccccc2)c1C	none
CN1CCN(NC(=O)Nc2ccc(F)cc2)CC1	none
Cc1ccc(NC(=O)NC2CCCc3ccccc32)cc1 (stereo not drawn)	KCNQ2 inh -5.8
COC(=O)c1cn(NC(=O)c2cc([N+](=O)[O-])ccc2F)c(=O)c2ccccc12	none (no result: KCNQ2 enhance)
Cc1cc(C)c(C#N)c(SCC(O)COc2ccc(Br)cc2)n1 (stereo not drawn)	none (no result: KCNQ2 enhance)
CCC/C=C(\CCC)C(NC(=O)c1ccc(C(F)(F)F)cc1)c1ccccc1 (stereo not drawn)	KCNQ2 inh -6.56
O=C(c1nnsc1S(=O)(=O)c1ccc(Cl)cc1)N1CCOCC1	none
Cc1ccc(N=C2CCCCCN2C)c(C#N)c1	none (no result: KCNQ2 enhance)
Cc1c(NC2=NC3(CCCCC3)Cc3ccccc32)c(=O)n(-c2ccccc2)n1C	none
COc1ccc(NC(=O)CC23CC4CC(CC(C4)C2)C3)cn1	KCNQ2 enhance 18.3
Cc1cc(C(=O)Nc2ccc3ccccc3c2)oc1C	none (no result: KCNQ2 enhance)
CN1CCN(S(=O)(=O)c2cccc(C(=O)Nc3cc(C(F)(F)F)ccc3N3CCCCC3)c2)CC1	KCNQ2 inh -7.3
C=CCn1c(SCc2ccc3c(c2)OCO3)nc2scc(-c3ccco3)c2c1=O	KCNQ2 inh -6.1
COc1ccc(OC)c(NC(=S)N2CCC(C(O)(c3ccccc3)c3ccccc3)CC2)c1	KCNQ2 enhance 5.89
CCOC(=O)C1CCN(C(c2cc3ccc(C)c(C)c3[nH]c2=O)c2nnnn2C2CCCCC2)CC1 (stereo not drawn)	none (no result: KCNQ2 enhance)
COc1ccc(C(=O)/C=C/Nc2ccc([N+](=O)[O-])cc2)cc1	none (no result: KCNQ2 enhance)
COc1ccccc1C(=O)Nc1ccccc1N1CCOCC1	none (no result: KCNQ2 enhance)
c1coc(Cn2c(SCc3nc4ccccc4[nH]3)nnc2-c2cccs2)c1	none (no result: KCNQ2 enhance)
COc1ccc(-c2n[nH]c(C)c2-c2cnn(-c3ccccc3)c2)c(O)c1C	none (no result: KCNQ2 enhance)
NS(=O)(=O)c1ccc(NCc2cc(Cl)ccc2OCc2ccc(F)cc2)cc1	KCNQ2 enhance 7.67
COc1ccc(C)cc1NC(=O)C(OC(=O)CNC(=O)c1ccc(Br)cc1)c1ccccc1 (stereo not drawn)	none (no result: KCNQ2 enhance)
CCOc1ccc(OCCC(=O)N(CCC(C)C)c2c(N)n(Cc3ccccc3)c(=O)[nH]c2=O)cc1	none (no result: KCNQ2 enhance)
Cc1cc(C)c(OCCCNC2CCCC2)c(Br)c1	none
N#CC1(NC(=O)COC(=O)c2nccnc2N)CCCCC1	none (no result: KCNQ2 enhance)
COc1ccc2ccccc2c1CNC(C)c1ccccc1 (stereo not drawn)	none
Cc1cccc(OCc2n(CC(=O)OC3CC(C)CCC3C(C)C)c3ccccc3[n+]2C)c1 (stereo not drawn)	KCNQ2 inh -6.28
COc1ccc(CC(=O)Nc2ccc3c(c2)CCC3)cc1	none
Cc1cccnc1NC(=O)CCCNC(=O)c1ccc(Cl)cc1	none
C[C@@H]1NC(=O)N(c2ccc(F)cc2)C1=O	none
COc1ccc(N=Cc2cccc(C)c2O)cc1Cl	none
Oc1cc(Br)ccc1C=Nc1ccc(N2CCCCC2)cc1	KCNQ2 inh -5.8
Cc1ccc(-n2cc(-c3ccccc3)c3c(N4CCOCC4)ncnc32)cc1	none (no result: KCNQ2 enhance)
COC(=O)c1ccc(CNC(=O)COC(=O)Cc2ccsc2)cc1	none
FC(F)(F)c1ccc(C2[C@H]3CN(Cc4ccc(-c5ccccc5)cc4)[C@H](c4ccccc4)C34CC2(c2cccnc2)C4)cc1 (stereo partly drawn)	none
CN(CC(=O)Nc1ccccc1C(F)(F)F)C(=O)C1=COCCO1	none (no result: KCNQ2 enhance)
COc1ccc(C(CNC(=O)Nc2cccc(C)c2)N2CCN(C)CC2)cc1 (stereo not drawn)	none (no result: KCNQ2 enhance)
COc1ccc2cc(C(=O)N3CCN(c4cccc(C)c4C)CC3)[nH]c2c1	KCNQ2 inh -6.22
Cc1ccc(CNCCCSc2nc(C)cc(C)n2)cc1	none (no result: KCNQ2 enhance)
CC(C)(C)N/N=C1\CC(c2ccccc2)Oc2ccccc21 (stereo not drawn)	KCNQ2 inh -7.2
COc1cccc(OC)c1OCCCOc1cccc2cccnc12	KCNQ2 inh -5.6
Cc1cccc(-c2nnc(SCC(=O)N3CCOCC3)o2)c1	none
Cc1ccc(C(=O)Nc2ccc3c(c2)CCC3)cc1	none
COc1ccc(-c2cc(C(=O)N(C)CCc3ccc(OC)c(OC)c3)c3ccccc3n2)cc1	KCNQ2 inh -5.6
COc1ccc(CCNc2cc(C)nc3c(-c4ccccc4)cnn23)cc1OC	none (no result: KCNQ2 enhance)
CNc1ccccc1C(=O)OC(C)C(=O)Nc1ccc(Cl)cn1 (stereo not drawn)	none
COc1cc2c(=O)n(CC3CCCO3)c(=O)n(CC(=O)Nc3ccccc3)c2cc1OC (stereo not drawn)	none (no result: KCNQ2 enhance)
O=C(N/C(=C\c1ccccc1)C(=O)N1CCOCC1)c1cccc(Br)c1	none
COc1cccc(C(=O)Nc2cccc3ccccc23)c1	none (no result: KCNQ2 enhance)
CCOC(=O)c1ccc(NC(=O)CCSCCc2ccccn2)cc1	none
Cc1ccc(SCCC(=O)NCCSCc2ccccc2C)cc1	KCNQ2 inh -7.83
Cc1cc(SC#N)cc(C)c1NC(=O)CCl	KCNQ2 enhance 6.3
Cc1cc2cc(C(c3nnnn3C(C)(C)C)N(Cc3ccco3)CC3CCCO3)c(=O)[nH]c2cc1C (stereo not drawn)	none
C=CCC(O)(CC=C)CNC(=O)C1CCC(=O)N(CCCc2ccccc2)C1 (stereo not drawn)	none (no result: KCNQ2 enhance)
CC(C)C[C@H](NC(=O)N1CCn2c1nc1ccccc12)C(=O)NC1CCCCC1	none (no result: KCNQ2 enhance)
O=C(CC1CCCCC1)Nc1ccccc1-c1ccccc1	KCNQ2 enhance 6.5
O=[N+]([O-])c1cc(O)c2ncccc2c1	KCNQ2 enhance 10.1
CC(=O)c1cccc(N(C(=O)Cn2nnc3ccccc32)C(C(=O)NCC2CCCO2)c2ccc(N3CCOCC3)cc2)c1 (stereo not drawn)	none

Screening results (PubChem)
